# Measurements published in PubChem BioAssay (NCATS).
# Several values for one entry are separate records, joined by “and”; a condition that tells them apart may be missing. Equal values may be shown once. Unmarked numbers belong to inactive results. Results filed as inconclusive are left out. Activity calls are given as the source filed them. Unless noted, the call rests on the fitted dose curve; in most records, active means well fitted curve in either direction with a large enough effect (not every such curve was filed as active); inconclusive means small, poorly fitted or top-dose-only effect, or another doubt; inactive means flat fitted curve, though single readings scatter.
# Key:
# [1] = molecular target: Lysosomal acid glucosylceramidase (Homo sapiens) (UniProt P04062); assay: Glucocerebrosidase-p2 (AID 348; in the data active means potency below about 10 µM; further: potency means the concentration at half of the fitted maximal effect); conditions: purified GBA, blue fluorogenic substrate, 40 min
# In short: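 Compounds titrated from 0.6 nM upwards against 0.2 nM enzyme in pH 5.9 citric acid/KH2PO4, taurocholate, tween-20; blue fluorogenic substrate 80 uM, 40 min room temperature, stopped and read Ex 365/Em 440 for AC50.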
# [2] = AP1 Signaling Pathway (AID 357); conditions: ME-180 AP-1-bla reporter, EGF-induced, beta-lactamase ratio, 5 h;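 further: ME-180 reporter cells stimulated with EGF at its EC50 level; on the % scale 0 is the no-effect control and ±100 the full control effect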
# In short: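 First, ME-180 AP-1-bla cells were cultured overnight at 37 °C in low-serum Opti-MEM. Next, titrated compounds with EC50 EGF were incubated 5 hours. Finally, CCF4 was added for 2.5 hours and the 460/530 nm ratio recorded.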
# [3] = Stat Signaling Pathway (AID 446); conditions: ME-180 (cervical carcinoma) SIE beta-lactamase reporter, IL-6 stimulated, 5 h;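 further: ME-180 cervical cancer cells given 40 pM IL-6 alongside compound; SIE-controlled beta-lactamase reporter measured as 460/530 nm FRET emission ratio; on the % scale 0 is the no-effect control and ±100 the full control effect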
# In short: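 IL-6/STAT signaling read in ME-180 cells via an SIE beta-lactamase reporter. Stimulus was 40 pM IL-6 (its AC50) for 5 hrs, so both activation and inhibition register.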
# [4] = molecular target: Glucocorticoid receptor (Homo sapiens) (UniProt P04150); assay: GR-GFP Redistribution (AID 450;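 active means compounds whose dose series gives a full or clear partial fitted curve of increased nuclear translocation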; further: potency means the concentration at half of the fitted maximal effect); conditions: U2OS GR-GFP nuclear translocation, laser cytometry, 2 h
# [5] = molecular target: Mitogen-activated protein kinase 10 (Mus musculus) (UniProt Q61831); assay: JNK3 AlphaScreen Assay (AID 530); conditions: JNK3 lysate, c-Jun phosphorylation; series mostly up to 57.1 µM;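 further: kinase came from lysate of stimulated human HepG2 cells; signal reports phosphorylation of biotinylated GST-cJun 1-79 at Ser73 with 10 µM ATP; on the % scale 0 is the no-effect control and ±100 the full control effect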
# In short: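 JNK3 came from HepG2 lysates pre-activated with IL-1beta and TNF-alpha and phosphorylated biotinylated GST-cJun (1-79) at 10 uM ATP, pH 7.6, room temperature. Compounds were titrated. AlphaScreen signal used anti-phospho-cJun (Ser73) antibody.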
# [6] = molecular target: 3',5'-cyclic-AMP phosphodiesterase 4B (Homo sapiens) (UniProt Q07343); assay: qHTS Assay for Inhibitors of PDE-IV (AID 607; active means well fitted activation curve with a large enough effect in the main read-out, with a control signal flat, not every such curve was filed as active; further: % of control where 0% means no effect); conditions: HEK293 ACTOne CNG channel cells, membrane potential fluorescence; series mostly up to 22.9 µM
# In short: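 Live HEK293 cells with a modified cyclic nucleotide-gated (CNG) channel report intracellular cAMP via membrane-potential dye fluorescence (ex 535/em 590 nm). Endogenous PDE-IV was targeted. Compounds were tested at up to 22.9 uM final; RO 20-1724 100 uM served as control.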
# [7] = molecular target: Glucocorticoid receptor (Homo sapiens) (UniProt P04150); assay: GR-EFC Redistribution (AID 451; calls by dose curve; further: potency means the concentration at half of the fitted maximal effect); conditions: CHO-K1 GR-EFC translocation, beta-gal luminescence, 2 h
# In short: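 CHO-K1 cells stably expressing nuclear-localized β-gal enzyme acceptor and GR fused C-terminally to the enzyme donor fragment; ligand-driven nuclear translocation restores β-gal by complementation. Compounds titrated up to 46 uM final, 2 h at 37 °C; luminescence read.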
# [8] = molecular target: Cytochrome P450 2D6 (Homo sapiens) (UniProt P10635); assay: qHTS Assay for Inhibitors and Substrates of Cytochrome P450 2D6 (AID 891; active means well fitted curve in the direction sought with a large enough effect; an effect the other way counts as inactive or inconclusive; further: nearly all actives have a fitted effect of over 60% in size; further: potency means the concentration at half of the fitted maximal effect); conditions: recombinant CYP2D6, luciferin-ME EGE luminescence; series mostly up to 11.4 µM
# In short: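 Human CYP2D6 (5 nM) with 30 uM Luciferin-ME EGE (at Km) in 100 mM KPO4, compound preincubated 10 min, then NADPH regeneration system for 60 min at room temperature. Luciferin read by luminescence; normalized to 1.43 uM quinidine.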
# [9] = molecular target: Cytochrome P450 1A2 (Homo sapiens) (UniProt P05177); assay: p450-cyp1a2 (AID 410; calls by dose curve; further: potency means the concentration at half of the fitted maximal effect;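 on activity change, negative = inhibition: -100% = full effect of reference inhibitor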); conditions: recombinant CYP1A2, luciferin-ME demethylation, luminescence; series mostly up to 11.4 µM
# In short: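 Inhibition was calculated relative to 57 uM furafylline (full inhibition). The reaction used human CYP1A2 at 20nM with Luciferin-ME at its Km, 100uM, driven by an NADPH-regenerating system for 60 min at room temperature.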
# [10] = NFAT Signaling Pathway (AID 444); conditions: Jurkat NFAT-bla M1, carbachol, beta-lactamase ratio, 5 h;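 further: carbachol stimulus at about its EC50 of 1 µM final; on the % scale 0 is the no-effect control and ±100 the full control effect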
# In short: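 Jurkat cells carrying an NFAT-driven β-lactamase reporter and co-transfected muscarinic M1 receptor were treated with compound plus carbachol (1 uM final, an EC50 level) for 5 h at 37 °C. CCF4 loading followed for 1 h at RT; 460/530 nm ratio gave %activity.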
# [11] = molecular target: Guanine nucleotide-binding protein G(i) subunit alpha-1 (Homo sapiens) (UniProt P63096); assay: qHTS Assay for Inhibitors of RGS12 GoLoco Motif Activity (Green Fluorophore) (AID 879; active means well fitted curve in the direction sought with a large enough effect; an effect the other way counts as inactive or inconclusive;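 further: 0% = labeled peptide with Gαi1 and full inhibition = labeled peptide alone without protein; negative values mean loss of peptide binding seen as reduced polarization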); conditions: Galphai1/FITC-RGS12 GoLoco peptide, fluorescence polarization; series mostly up to 57.1 µM
# In short: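 Fluorescence polarization assay: 50 nM Gαi1 with 10 nM FITC-labeled RGS12 GoLoco peptide in 10 mM Tris pH 7.5, 150 mM NaCl, 0.1 mM GDP, 0.05% NP40, 10 min at room temperature with compound.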
# [12] = qHTS Assay for Identification of Small Molecule Agonists for Thrombopoietin (TPO) Signaling Pathway (AID 917; active means well fitted curve in the direction sought with a large enough effect; an effect the other way counts as inactive or inconclusive; further: on the % scale 0 is the no-effect control and ±100 the full control effect); conditions: TPO signaling pathway reporter cells, agonist qHTS; series mostly up to 38.5 µM
# In short: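 IL-3-dependent murine pro-B Ba/F3 cells, stably transfected with human TPO receptor and GpIIb-promoter luciferase, are incubated 24 hrs at 37 C with test compound and 26 pM TPO; luciferase signal is read after 10 min at room temperature.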
# [13] = molecular target: Muscarinic acetylcholine receptor M1 (Rattus norvegicus) (UniProt P08482); assay: qHTS Assay for Antagonists of Acetylcholine Muscarinic M1 Receptor: Measurement of IP-One Response (AID 944; active means well fitted curve in the direction sought with a large enough effect; an effect the other way counts as inactive or inconclusive; further: nearly all actives have a fitted effect of over 75% in size); conditions: CHO-M1 cells, IP-One HTRF, antagonist mode; series mostly up to 46.1 µM
# In short: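 Steps: plate transfected CHO-M1 cells overnight; add test compound, 10 min; add carbachol (200 nM, EC80) in stimulation buffer with LiCl; incubate 30 min; add labelled IP1 tracer and anti-IP1 antibody in lysis buffer; read HTRF after 10 min.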
# [14] = molecular target: Pyruvate kinase (Leishmania mexicana) (UniProt Q27686); assay: qHTS Validation Assay for Inhibitors of Leishmania Mexicana Pyruvate Kinase (AID 945; active means well fitted curve in the direction sought with a large enough effect; an effect the other way counts as inactive or inconclusive;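 further: 0% = DMSO only neutral control wells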); conditions: purified L. mexicana pyruvate kinase, enzyme activity, E451W mutant enzyme; series mostly up to 57.5 µM
# In short: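 qHTS eight-point titrations against 0.2 nM LmPYK (E451W) in imidazole buffer pH 7.2 with 0.5 mM PEP, 0.1 mM ADP; 1 h, room temperature. Readout: PKLight luminescence, normalized to neutral DMSO wells.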
# [15] = molecular target: Pyruvate kinase PKM (Homo sapiens) (UniProt P14618); assay: qHTS Assay for Activators of Human Muscle Pyruvate Kinase (AID 954; active means well fitted curve in the direction sought with a large enough effect, not every such curve was filed as active;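 further: 0% = uninhibited enzyme and -100% = no enzyme or full thiadiazolimine inhibition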); conditions: purified human muscle pyruvate kinase, luciferase-coupled luminescence, 1 h; series mostly up to 57.5 µM
# In short: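 Enzyme was run at intermediate activity so both inhibitors and activators could be detected. ATP formed from ADP and PEP by 0.1 nM human PKM2 during a 1 h room-temperature incubation was quantified by coupled luciferase luminescence.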
# [16] = molecular target: Alpha-galactosidase (Coffea arabica) (UniProt Q42656); assay: Counterscreen for Glucocerebrosidase Inhibitors: qHTS Assay for Coffee Bean alpha-Galactosidase at pH 4.5 (AID 957; active means well fitted curve in the direction sought with a large enough effect; an effect the other way counts as inactive or inconclusive;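 further: plate controls were enzyme alone for no effect and no enzyme for full effect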); conditions: purified coffee bean alpha-galactosidase, fluorogenic substrate; series mostly up to 76.9 µM
# In short: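 AC50 values derive from Hill-equation modeling of concentration-response data, normalized to no-enzyme and full-activity controls. The pH 4.5 citrate assay used 2 nM coffee bean enzyme and 80 uM fluorogenic substrate for 20 min.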
# [17] = molecular target: Alpha-galactosidase A (Homo sapiens) (UniProt P06280); assay: Counterscreen for Glucocerebrosidase Inhibitors: qHTS Assay for Human alpha-Galactosidase at pH 4.5 (AID 992; active means well fitted curve in the direction sought with a large enough effect; an effect the other way counts as inactive or inconclusive; further: 0% is about no effect); conditions: purified enzyme, fluorogenic substrate; series mostly up to 76.9 µM
# In short: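 Read-out is 4-methylumbelliferone fluorescence (365 nm excitation, 440 nm emission) after a pH 10 NaOH/glycine stop. Reactions held 2 nM enzyme and 80 uM substrate at pH 4.5 for 20 min at room temperature.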
# [18] = molecular target: alpha-glucosidase (Oryza sativa, rice) (UniProt Q653V4); assay: Counterscreen for Glucocerebrosidase Inhibitors: qHTS Assay for Rice alpha-Glucosidase at pH 5.0 (AID 997; active means well fitted curve in the direction sought with a large enough effect; an effect the other way counts as inactive or inconclusive;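 further: 0% = full activity with enzyme and -100% = basal without enzyme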); conditions: rice alpha-glucosidase enzyme activity; series mostly up to 76.9 µM
# In short: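 Rice alpha-glucosidase (4 nM final) with 400 uM 4-methylumbelliferyl-alpha-D-glucopyranoside in citrate buffer pH 5.0, 20 min at room temperature, stopped at pH 10; fluorescence 365/440 nm, compounds 0.7 nM–77 uM, AC50 from Hill fits.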
# [19] = molecular target: Alpha-galactosidase (Coffea arabica) (UniProt Q42656); assay: Counterscreen for Glucocerebrosidase Inhibitors: qHTS Assay for Coffee Bean alpha-Galactosidase at pH 5.9 (AID 998; active means well fitted curve in the direction sought with a large enough effect; an effect the other way counts as inactive or inconclusive;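 further: plate controls were uninhibited enzyme for no effect and no-enzyme basal signal for full effect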); conditions: coffee bean alpha-galactosidase enzyme assay; series mostly up to 76.9 µM
# In short: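 Green coffee bean enzyme (2 nM final) was incubated with compounds (0.7 nM–77 uM) and 4-methylumbelliferyl alpha-D-galactopyranoside (80 uM) in citrate buffer pH 5.9, 20 min at room temperature. High-pH stop; fluorescence 365/440 nm; AC50 from Hill fits.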
# [20] = at 7.69 µM (top of the series) unless noted
# Chain of Lysosomal acid glucosylceramidase (Homo sapiens) (P04062 whole entry, looked up): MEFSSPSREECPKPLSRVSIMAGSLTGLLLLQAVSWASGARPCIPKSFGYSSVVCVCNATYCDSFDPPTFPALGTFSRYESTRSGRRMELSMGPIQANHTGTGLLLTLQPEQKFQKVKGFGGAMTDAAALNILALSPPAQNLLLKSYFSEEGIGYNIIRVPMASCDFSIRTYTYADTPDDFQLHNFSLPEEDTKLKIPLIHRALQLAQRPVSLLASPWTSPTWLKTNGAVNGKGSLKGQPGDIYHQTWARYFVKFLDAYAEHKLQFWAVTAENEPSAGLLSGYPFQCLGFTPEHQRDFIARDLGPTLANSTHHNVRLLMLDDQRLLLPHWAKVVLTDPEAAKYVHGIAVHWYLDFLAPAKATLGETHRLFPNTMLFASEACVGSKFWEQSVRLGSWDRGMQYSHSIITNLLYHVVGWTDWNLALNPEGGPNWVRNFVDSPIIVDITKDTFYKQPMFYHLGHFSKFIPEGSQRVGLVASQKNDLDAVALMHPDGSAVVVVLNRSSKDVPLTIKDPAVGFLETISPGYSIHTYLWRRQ
# Chain of Glucocorticoid receptor (Homo sapiens) (P04150 whole entry, looked up, the tested form may be a part): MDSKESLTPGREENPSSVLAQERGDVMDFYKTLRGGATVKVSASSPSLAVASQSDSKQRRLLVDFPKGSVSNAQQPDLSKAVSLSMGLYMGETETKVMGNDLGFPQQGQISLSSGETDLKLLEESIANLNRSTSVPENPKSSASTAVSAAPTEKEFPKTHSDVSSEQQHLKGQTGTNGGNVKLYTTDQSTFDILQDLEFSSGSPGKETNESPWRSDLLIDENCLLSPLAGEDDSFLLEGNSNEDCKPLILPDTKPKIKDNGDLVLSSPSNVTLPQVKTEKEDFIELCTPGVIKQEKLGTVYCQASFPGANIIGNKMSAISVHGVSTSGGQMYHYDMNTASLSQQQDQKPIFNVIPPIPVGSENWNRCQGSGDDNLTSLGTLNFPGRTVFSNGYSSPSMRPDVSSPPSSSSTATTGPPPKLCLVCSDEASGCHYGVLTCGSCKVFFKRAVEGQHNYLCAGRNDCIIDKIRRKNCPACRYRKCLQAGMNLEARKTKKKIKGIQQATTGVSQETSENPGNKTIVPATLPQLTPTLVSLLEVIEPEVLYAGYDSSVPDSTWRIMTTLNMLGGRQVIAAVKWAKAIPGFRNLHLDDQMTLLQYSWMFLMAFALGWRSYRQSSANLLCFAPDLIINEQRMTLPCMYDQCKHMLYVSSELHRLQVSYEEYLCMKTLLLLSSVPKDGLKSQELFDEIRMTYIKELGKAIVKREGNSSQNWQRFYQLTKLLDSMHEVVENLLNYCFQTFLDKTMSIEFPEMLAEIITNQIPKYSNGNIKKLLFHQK
# Chain of Cytochrome P450 2D6 (Homo sapiens) (P10635 whole entry, looked up): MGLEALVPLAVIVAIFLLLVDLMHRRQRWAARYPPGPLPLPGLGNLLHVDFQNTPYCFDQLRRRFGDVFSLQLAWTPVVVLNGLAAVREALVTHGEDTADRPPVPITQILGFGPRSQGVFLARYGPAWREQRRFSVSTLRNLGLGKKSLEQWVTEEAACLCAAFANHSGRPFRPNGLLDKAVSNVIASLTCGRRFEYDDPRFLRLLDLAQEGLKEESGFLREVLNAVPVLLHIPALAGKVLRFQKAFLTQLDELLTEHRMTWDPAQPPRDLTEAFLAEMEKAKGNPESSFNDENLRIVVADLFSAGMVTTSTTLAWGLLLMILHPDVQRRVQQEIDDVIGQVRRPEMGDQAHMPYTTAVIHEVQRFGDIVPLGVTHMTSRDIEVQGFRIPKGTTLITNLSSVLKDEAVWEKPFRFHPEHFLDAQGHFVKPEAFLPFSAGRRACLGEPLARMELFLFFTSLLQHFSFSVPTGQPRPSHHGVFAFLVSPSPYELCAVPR
# Chain of Cytochrome P450 1A2 (Homo sapiens) (P05177 whole entry, looked up): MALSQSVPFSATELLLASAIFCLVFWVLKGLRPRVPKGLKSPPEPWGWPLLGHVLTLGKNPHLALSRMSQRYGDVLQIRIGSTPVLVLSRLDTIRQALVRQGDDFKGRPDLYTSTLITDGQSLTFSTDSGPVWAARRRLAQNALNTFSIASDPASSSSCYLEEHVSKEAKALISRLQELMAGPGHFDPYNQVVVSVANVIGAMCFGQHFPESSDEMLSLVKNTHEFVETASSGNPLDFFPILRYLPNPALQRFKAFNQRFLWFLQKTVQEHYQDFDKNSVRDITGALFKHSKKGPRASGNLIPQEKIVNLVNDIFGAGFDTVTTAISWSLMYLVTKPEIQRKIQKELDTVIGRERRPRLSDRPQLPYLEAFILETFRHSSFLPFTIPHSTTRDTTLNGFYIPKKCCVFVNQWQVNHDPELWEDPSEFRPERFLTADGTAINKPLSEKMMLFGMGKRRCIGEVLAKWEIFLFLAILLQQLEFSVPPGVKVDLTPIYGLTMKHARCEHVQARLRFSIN
# Chain of 3',5'-cyclic-AMP phosphodiesterase 4B (Homo sapiens) (Q07343 whole entry, looked up): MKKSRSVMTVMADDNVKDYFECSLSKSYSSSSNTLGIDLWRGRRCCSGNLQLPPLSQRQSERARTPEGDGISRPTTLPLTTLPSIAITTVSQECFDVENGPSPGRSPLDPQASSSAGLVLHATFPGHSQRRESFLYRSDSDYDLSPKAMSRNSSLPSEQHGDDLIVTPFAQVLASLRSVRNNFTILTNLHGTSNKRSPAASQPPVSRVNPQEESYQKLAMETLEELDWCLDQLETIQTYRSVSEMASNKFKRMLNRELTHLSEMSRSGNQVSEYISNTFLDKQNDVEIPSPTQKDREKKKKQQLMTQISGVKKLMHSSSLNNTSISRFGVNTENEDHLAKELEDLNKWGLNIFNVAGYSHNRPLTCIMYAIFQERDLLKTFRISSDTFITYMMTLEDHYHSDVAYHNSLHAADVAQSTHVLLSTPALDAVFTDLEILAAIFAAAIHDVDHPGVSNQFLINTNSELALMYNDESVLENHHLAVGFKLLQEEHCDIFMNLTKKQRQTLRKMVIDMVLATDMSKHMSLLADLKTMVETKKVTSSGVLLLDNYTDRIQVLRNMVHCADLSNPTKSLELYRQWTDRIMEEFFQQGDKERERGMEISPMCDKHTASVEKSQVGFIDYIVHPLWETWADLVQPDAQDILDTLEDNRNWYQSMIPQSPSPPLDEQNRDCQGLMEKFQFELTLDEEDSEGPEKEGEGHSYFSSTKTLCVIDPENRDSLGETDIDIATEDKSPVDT
# Chain of Alpha-galactosidase (Coffea arabica) (Q42656 whole entry, looked up): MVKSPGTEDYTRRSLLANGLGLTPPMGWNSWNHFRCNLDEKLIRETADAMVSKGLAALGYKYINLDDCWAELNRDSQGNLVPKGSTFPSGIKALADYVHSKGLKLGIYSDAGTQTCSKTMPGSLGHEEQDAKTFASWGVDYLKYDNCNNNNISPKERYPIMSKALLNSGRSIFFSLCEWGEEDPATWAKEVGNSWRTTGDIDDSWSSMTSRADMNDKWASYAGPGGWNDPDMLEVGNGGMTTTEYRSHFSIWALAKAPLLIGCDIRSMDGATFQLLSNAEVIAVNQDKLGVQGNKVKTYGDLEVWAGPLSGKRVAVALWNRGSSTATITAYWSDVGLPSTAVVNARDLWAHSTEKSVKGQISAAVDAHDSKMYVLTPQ
# Chain of Pyruvate kinase (Leishmania mexicana) (Q27686 2-499 E452W): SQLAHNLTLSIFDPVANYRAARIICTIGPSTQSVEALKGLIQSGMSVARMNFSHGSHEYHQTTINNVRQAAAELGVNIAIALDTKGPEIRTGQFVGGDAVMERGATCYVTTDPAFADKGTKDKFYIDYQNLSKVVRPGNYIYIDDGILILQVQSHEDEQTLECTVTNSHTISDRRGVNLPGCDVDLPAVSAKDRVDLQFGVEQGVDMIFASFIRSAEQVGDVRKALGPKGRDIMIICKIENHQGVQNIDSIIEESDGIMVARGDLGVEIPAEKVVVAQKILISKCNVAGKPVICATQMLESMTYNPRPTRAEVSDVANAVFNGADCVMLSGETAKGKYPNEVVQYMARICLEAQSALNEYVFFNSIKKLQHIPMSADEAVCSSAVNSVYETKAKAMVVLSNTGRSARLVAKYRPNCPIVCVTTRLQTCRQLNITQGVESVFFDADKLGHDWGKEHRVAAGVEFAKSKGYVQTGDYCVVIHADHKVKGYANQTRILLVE
# Chain of Muscarinic acetylcholine receptor M1 (Rattus norvegicus) (P08482 whole entry, looked up): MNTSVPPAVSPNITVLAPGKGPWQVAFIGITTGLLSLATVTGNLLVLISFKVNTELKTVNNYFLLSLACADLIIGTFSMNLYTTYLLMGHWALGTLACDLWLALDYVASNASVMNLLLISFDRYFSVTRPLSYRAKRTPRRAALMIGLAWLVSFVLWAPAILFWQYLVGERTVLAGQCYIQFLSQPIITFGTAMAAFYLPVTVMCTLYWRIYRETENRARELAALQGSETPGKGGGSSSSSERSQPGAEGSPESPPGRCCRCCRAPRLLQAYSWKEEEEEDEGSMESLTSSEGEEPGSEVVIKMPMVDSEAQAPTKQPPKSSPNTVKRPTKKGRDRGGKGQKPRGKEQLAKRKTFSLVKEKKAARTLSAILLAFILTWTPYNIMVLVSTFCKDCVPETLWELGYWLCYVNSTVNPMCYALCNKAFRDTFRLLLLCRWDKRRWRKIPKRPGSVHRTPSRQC
# Chain of Pyruvate kinase PKM (Homo sapiens) (P14618 whole entry, looked up): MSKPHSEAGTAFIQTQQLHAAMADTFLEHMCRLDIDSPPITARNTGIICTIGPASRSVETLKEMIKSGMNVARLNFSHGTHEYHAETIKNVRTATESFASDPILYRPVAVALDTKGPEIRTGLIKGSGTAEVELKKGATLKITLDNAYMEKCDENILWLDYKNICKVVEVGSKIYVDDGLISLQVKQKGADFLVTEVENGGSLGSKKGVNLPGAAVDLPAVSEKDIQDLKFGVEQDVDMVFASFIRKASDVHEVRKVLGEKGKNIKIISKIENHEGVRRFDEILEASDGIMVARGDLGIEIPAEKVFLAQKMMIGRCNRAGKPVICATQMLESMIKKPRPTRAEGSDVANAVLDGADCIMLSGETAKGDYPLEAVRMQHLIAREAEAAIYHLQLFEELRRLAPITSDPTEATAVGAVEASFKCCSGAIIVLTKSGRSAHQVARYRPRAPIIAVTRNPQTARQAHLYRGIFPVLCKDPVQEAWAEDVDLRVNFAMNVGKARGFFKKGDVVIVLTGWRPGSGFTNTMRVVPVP
structure (smiles),measurement,setting,value
CCN(CC)CCn1ncc2c(N)ncnc21,Potency,[1],> 11.4 µM
same,"activity change, negative = inhibition",[2]; [20],1.87%
same,"activity, negative = inhibition",[3]; [20],-0.447%
same,Potency,[4],> 46 µM
same,"activity change, negative = inhibition",[5],-1.5% [at 11.4 µM]
same,outcome,[6],inactive
CC1=NN(c2ccccc2)C(=O)[C@@H]1N=Nc1ccc([As](=O)(O)O)c(O)c1,Potency,[1],> 11.4 µM
same,"activity change, negative = inhibition",[2]; [20],6.32%
same,"activity, negative = inhibition",[3]; [20],-13.3%
same,Potency,[4],> 46 µM
same,Potency,[7],> 9.22 µM
same,"activity change, negative = inhibition",[5],-2.32% [at 11.4 µM]
same,outcome,[6],inactive
same,Potency,[8],inactive
COc1cc2c(cc1O)C[C@@H]1c3c(cc(O)c(OC)c3-2)CCN1C,Potency,[1],> 11.4 µM
same,Potency,[9],3.98 µM (active)
same,"activity change, negative = inhibition",[10]; [20],-0.493%
same,"activity, negative = inhibition",[3]; [20],0.101%
same,Potency,[4],> 46 µM
same,"activity change, negative = inhibition",[5],4.75% [at 11.4 µM]
same,outcome,[6],inactive
CC(C)c1ccc(C(O)(C(=O)O)c2ccc(C(C)C)cc2)cc1,Potency,[1],> 11.4 µM
same,"activity change, negative = inhibition",[2]; [20],2.63%
same,"activity, negative = inhibition",[3]; [20],4.5%
same,Potency,[4],> 46 µM
same,Potency,[7],> 9.22 µM
same,"activity change, negative = inhibition",[5],5.33% [at 11.4 µM]
same,outcome,[6],inactive
same,Potency,[8],inactive
C[C@@H](Cc1ccc(O)cc1)NC[C@@H](O)c1cc(O)cc(O)c1,"activity change, negative = inhibition",[2]; at 17.2 µM (top of the series),-20.6%
same,"activity change, negative = inhibition",[2]; at 38 µM (top of the series),-23%
same,Potency,[9],inactive
same,"activity change, negative = inhibition",[10]; at 17.2 µM (top of the series),-2.14%
same,"activity change, negative = inhibition",[10]; at 38 µM (top of the series),-6.03%
same,"activity, negative = inhibition",[3]; at 17.2 µM (top of the series),-8.37%
same,"activity, negative = inhibition",[3]; at 38 µM (top of the series),-28.1%
same,Potency,[4],> 46 µM and > 20.6 µM
same,Potency,[7],> 46 µM and > 20.6 µM
same,Potency,[5],inactive
same,outcome,[6],inactive
same,outcome,[11],inactive
same,outcome,[12],inactive
same,Potency,[13],inactive
same,outcome,[14],inactive
same,outcome,[15],inactive
same,outcome,[16],inactive
same,outcome,[17],inactive
same,outcome,[18],inactive
same,outcome,[19],inactive
COC1=C(C)C(=O)c2c(c(COC(N)=O)c3n2C[C@@H]2[C@@H]3N2C)C1=O (stereo partly specified),Potency,[1],> 11.4 µM
same,Potency,[4],> 46 µM
same,Potency,[7],> 9.22 µM
same,"activity change, negative = inhibition",[5],-0.1% [at 11.4 µM]
same,outcome,[6],inactive
same,Potency,[8],1.58 µM (active)
O=C(O)[C@H](Cc1cnc[nH]1)N1C(=O)c2ccccc2C1=O,Potency,[1],> 11.4 µM
same,"activity change, negative = inhibition",[2]; [20],-8.47%
same,"activity, negative = inhibition",[3]; [20],4.43%
same,Potency,[7],> 9.22 µM
same,"activity change, negative = inhibition",[5],41.7% [at 11.4 µM]
same,outcome,[6],inactive
